Screening results from PubChem.
The sample as a whole holds a higher share of hits than the screen did.
ERK EGF inh = inhibitors of EGF-stimulated ERK signaling pathway | HEK293-V1b, EGF-stimulated phospho-ERK AlphaScreen | Potency, µM (series often up to 11.5 µM), inactives show at the top dose activity change, negative = inhibition, usual class: inhibitors | 0.41% of 130,000 active;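 further: potency means the concentration at half of the fitted maximal effect; plate controls were stimulated vehicle wells for no effect and unstimulated vehicle basal for full effect; nearly all actives have a fitted effect of over 55% in size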
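Cell line HEK293 (stable V1b), low serum overnight. Pretreatment: compound 30 min, 37C. EGF 25 nM, 5 min. Detection: SureFire AlphaScreen, 5 h RT. AC50 via standard Hill equation.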
ERK pERK EGF = confirmation of ERK pathway inhibitors under EGF stimulation; shares compounds with ERK EGF inh; HEK293 EGF-stimulated ERK phosphorylation, AlphaScreen; Potency, µM (highest dose often 57.5 µM), for the others: top-dose activity change, negative = inhibition, most hits filed as inhibitors; 60% of 60 active; AID 1725
c-Raf inh = c-Raf inhibition, ERK pathway follow-up; shares compounds with ERK EGF inh; c-Raf kinase inhibition, homogeneous biochemical assay; activity change, negative = inhibition, % at 76.9 µM; 70 tested, under 10 active; AID 1728
MEK inh = blocks human MEK1 kinase activity in ERK pathway follow-up; shares compounds with ERK EGF inh; homogeneous MEK kinase activity assay, ERK pathway; Potency, µM (top dose mostly 76.9 µM), for the others: at the top dose activity change, negative = inhibition, most hits filed as inhibitors; 70 tested, under 10 active
Target sequence (Q02750 whole entry, looked up): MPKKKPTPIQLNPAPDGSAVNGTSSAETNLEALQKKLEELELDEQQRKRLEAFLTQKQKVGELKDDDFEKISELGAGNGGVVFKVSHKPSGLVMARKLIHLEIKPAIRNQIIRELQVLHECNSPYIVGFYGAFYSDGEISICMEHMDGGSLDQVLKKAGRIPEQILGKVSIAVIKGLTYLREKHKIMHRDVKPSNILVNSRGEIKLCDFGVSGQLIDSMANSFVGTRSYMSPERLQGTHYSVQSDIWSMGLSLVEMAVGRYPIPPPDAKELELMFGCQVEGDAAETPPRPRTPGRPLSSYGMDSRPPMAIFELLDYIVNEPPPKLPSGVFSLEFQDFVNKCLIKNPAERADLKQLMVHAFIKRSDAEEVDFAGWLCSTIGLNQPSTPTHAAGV
Starred values were filed as active, the others as inactive; ? = inconclusive; . = no result shown; [ ] = dose if it differs, or a comment. The call rests on the fitted dose curve; in most records, active means well fitted curve in the direction sought with a large enough effect; inconclusive means small, poorly fitted or top-dose-only effect, or another doubt; inactive means no such curve, though single readings can be large; an effect the other way counts as inactive or inconclusive.

SMILES	ERK EGF inh	others
O=C(NC(c1ccccc1)c1ccccn1)c1cccc([N+](=O)[O-])c1 (stereo not drawn)	11%
CN1CCN(CC(=O)NN2CC(=O)N(c3ccc(F)cc3)CC2=O)CC1	2%[57.5 µM]
Clc1cc2nc[nH]c2cc1Cl	-16%[57.5 µM]
Cc1cccc(OCC(=O)N2CCN(c3nnc(-c4ccccc4)c4ccccc34)CC2)c1	-10%[57.5 µM]
CCSC1=NSC2=NC(=O)/C(=C\c3coc4ccccc4c3=O)C(=N)N12	32µM*
C[C@]12C[C@H](O)CC(CO)(CO)C1[C@H](O)C[C@@]13CC4[C@@H](CC12)[C@@]4(C)C3 (stereo partly drawn)	4%
Fc1cccc(Nc2ncnc3sc4c(c23)CCC4)c1	3.2µM*	ERK pERK EGF=10µM*;c-Raf inh=?;MEK inh=8%
N=C1C(c2ccccc2)=C(O)CN1NC(=O)c1ccc(Cl)cc1	20%
CCOc1ncnc2c1[nH]c1ccccc12	-9%[57.5 µM]
Cc1c(NC2=CC(=O)CC(C)(C)C2)ccc([N+](=O)[O-])c1C	-4%
c1ccc(Nc2ncnc3ccc(-c4cccnc4)cc23)cc1	2.5µM*	ERK pERK EGF=3.5µM*;c-Raf inh=?;MEK inh=0%
COc1cc(C(=O)NNc2nc3cc4c(cc3s2)OCO4)cc(OC)c1OC	6%
C=C1C(C2(C)C=CC(=O)C(C)(C)C2CC(=O)OC)CC[C@@]2(C)C(c3ccoc3)OC(=O)C3OC132 (stereo partly drawn)	29%
COc1ccc(C(=O)OC(COc2ccccc2)Cn2ccnc2)cc1 (stereo not drawn)	7.1µM*	ERK pERK EGF=14µM*;c-Raf inh=-8;MEK inh=-15%
Cn1c(O)c(C=Nc2ccc(N3CCOCC3)cc2)c(=O)n(C)c1=S	-3%
O=[N+]([O-])c1ccccc1N/N=C/c1ccc2c(c1)OCO2	?	ERK pERK EGF=?;c-Raf inh=-10;MEK inh=-1%
CCN1/C(=C2\C(=O)N(C)C(=S)N2C)C=Cc2cc(OC)ccc21	2%
COc1cccc2c1C(=O)c1c(O)c3c(c(O)c1C2=O)C[C@@](O)(C(=O)CO)C[C@@H]3O[C@H]1C[C@H](N)[C@H](O)[C@H](C)O1	28µM*
O=C1/C(=N\S(=O)(=O)c2cccs2)C([n+]2ccccc2)=C([O-])c2ccccc21	8%[57.5 µM]
N#C/C(=C\c1ccco1)C(=O)NCc1ccccc1	-3%
CCN(CC)CCn1c(=N)n(CC(O)COc2ccccc2)c2ccccc21 (stereo not drawn)	0%[57.5 µM]
Cc1ccccc1NC(=O)N1CCN(C/C=C/c2ccccc2)CC1	-9%
O=C(NCC1CCCO1)/C(=C\c1ccco1)NC(=O)c1ccc(Cl)cc1 (stereo not drawn)	8%
COc1ccc(N2C(=O)CN(Cc3cc(OC)c(OC)c(OC)c3)C2=S)cc1	-5%
C=C1C(=O)C=C2CN(C(=O)c3ccccc3)[C@@](Cc3ccc(OC)cc3)(C(=O)OC)[C@@H]12	13µM*
SMILES	ERK EGF inh	others
CCOC(=O)Cc1csc(NC(=O)c2ccc(C)cc2)n1	5%
O=S(=O)(c1ccc(S(=O)(=O)N2CCOCC2)cc1)N1CCCC1	-5%
CS(=O)(=O)Nc1cccc(-c2nc(N3CCOCC3)c3ccccc3n2)c1	14%
CNc1cccc2c1C(=O)c1ccccc1C2=O	10µM*	ERK pERK EGF=14µM*;c-Raf inh=-9;MEK inh=-19%
CCN1C(=O)/C(=C/C=C2/Sc3ccc4ccccc4c3N2CCO)SC1=S	2%
C=C[C@]1(C)CC(=O)[C@@]2(O)[C@@]3(C)C(O)CCC(C)(C)C3C(O)C(OC(C)=O)[C@@]2(C)O1 (stereo partly drawn)	?	ERK pERK EGF=-16%;c-Raf inh=-4;MEK inh=-19%
c1ccc(-n2nnnc2Sc2ncnc3sc4c(c23)CCCC4)cc1	0%
Cn1ncc2c(NNC(=O)c3ccccc3Cl)ncnc21	2%
NCCC(=O)O	-8%
NS(=O)(=O)c1ccc(N/N=C/c2ccc3c(c2)OCO3)c([N+](=O)[O-])c1	-2%
O=C(NO)c1ccccc1C(F)(F)F	5%
COc1ccc(-c2nc3cnc(N(C)C)nc3n(CCc3ccccc3)c2=O)cc1	?	ERK pERK EGF=?;c-Raf inh=1;MEK inh=-4%
CCN1/C(=C\C=C(C(C)=O)C(C)=O)Sc2ccccc21	2%
COc1ccc(N=C2C(=Nc3ccc(OC)cc3)N(c3ccc(OC)cc3)C(=S)N2C)cc1	.	ERK pERK EGF=7.9µM*;c-Raf inh=6;MEK inh=-13%
Cc1cccc(OCC(=O)N2CCN(C(=O)c3ccc([N+](=O)[O-])cc3)CC2)c1	-6%
COC(=O)[C@H](COC(C)(C)C)NC(=O)O[C@@H]1C(=O)c2ccc(OC)cc2O[C@H]1c1cccc(C(F)(F)F)c1	-19%
N#Cc1c(N2CCOCC2)nsc1-c1ccc(C(F)(F)F)cc1	6%[57.5 µM]
COc1ccc(Oc2ncc3nc(CCc4ccccc4)c(=O)n(CCC#N)c3n2)cc1	-2%
CCNc1nn2ccccc2c1/C=C(\C#N)C(=O)OCC	1%[57.5 µM]
COc1ccccc1Nc1nc(-c2ccc3c(c2)NC(=O)CO3)cs1	-2%
O=C(Nc1ccc(N2CCN(c3ccc(C(F)(F)F)cn3)CC2)nc1)c1cccs1	-4%[57.5 µM]
O=C(NC1CCCC1)c1cc(COc2ccc3ncccc3c2)on1	-10%[57.5 µM]
CC(=O)[C@@H]1[C@H]2[C@H](C(=O)[C@H]3OC[C@@H]2O3)[C@H]2C=Cc3ccccc3N21	-1%
COc1ccc2c(c1)CC1c3c(cc4c(c3-2)OCO4)CC[N+]1(C)[O-] (stereo not drawn)	-15%[57.5 µM]
COc1ccc2c(=O)c3c(=O)n(-c4ccccc4)c(-c4ccc(C)cc4)nc3oc2c1	4%[57.5 µM]
SMILES	ERK EGF inh	others
COC(=O)[C@@H]1C[C@H]1[C@@H](NC(C)=O)c1ccccc1	13%
C[C@@H]1C[C@](C)(C(=O)c2ccc3ccccc3c2)C=C1c1ccc2ccccc2c1	0%
CC(Cc1ccccc1)C(=O)NCCc1c[nH]c2ccccc12 (stereo not drawn)	0%
Clc1ccccc1-c1nccc(-n2ccnc2)n1	26%
COC(=O)N1CCC2(CCN(C(=O)Nc3cccc(F)c3)CC2)CC1	-4%
Cc1cc(NCC(c2ccccc2)c2ccccc2)n2ncnc2n1	-4%
COC(=O)CNC(=O)C1(CC(C)C)C=CCN1C(C)=O (stereo not drawn)	-9%
O=C(Nc1cccc(F)c1)N1CCCC2(CCN(C(=O)c3ccncc3)CC2)C1	-3%
Cn1c(=O)cc(Nc2ccccc2)c2c(=O)n(-c3ccccc3)c(=O)n(-c3ccccc3)c21	5µM*	ERK pERK EGF=10µM*;c-Raf inh=-5;MEK inh=-15%
Cc1ccc2cc(CCNC(=O)C(C)C)c(=O)[nH]c2c1C	-2%
COC(=O)c1sccc1NC(=O)Nc1cccc(C(C)=O)c1	2%
OCc1cc([C@@H](O)CNCCCCCCOCCCCc2ccccc2)ccc1O	-7%
N#CC(=C(/N)Sc1ccccc1N)/C(C#N)=C(/N)Sc1ccccc1N	0.89µM*	c-Raf inh=-2
COc1ccc(C(=O)C2C3C4COC(O4)C(=O)C3C3C=Cc4ccccc4N32)c(OC)c1 (stereo not drawn)	0%
CCCn1c(C)cc(C(=O)CSc2nc3ccccc3c(=O)n2Cc2ccco2)c1C	10%
Cc1cccc[n+]1CCCCCCCCCC[n+]1ccccc1C	-8%
CCCCC[C@H](O)/C=C/[C@H]1OC(O)C[C@H](O)[C@@H]1C/C=C\CCCC(=O)O (stereo partly drawn)	3%
Cc1cccc(CNc2ccnc(-c3cccc(NS(C)(=O)=O)c3)n2)c1	34%
